An excerpt weighted towards active compounds, which were near 10% of everything screened.
Pf growth 48h = inhibits P. falciparum growth in the first generation, 48 h | Potency, µM (doses to about 28.7 µM), without a hit: top-dose activity change, negative = inhibition, most hits filed as inhibitors | AID 504832 | P. falciparum luciferase growth in erythrocytes, 48 h | hit rate 5.9% among 310,000; also: % is scaled to controls: 0 for no effect and ±100 for the full control effect
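Compounds are pin-transferred into medium, infected erythrocytes (2% hematocrit, 0.1% parasitemia final) are added, and plates sit one parasite generation at 37 C in 5% CO2. Detection reagent is then added and luminescence measured.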
SARS PLpro yeast = SARS-CoV PLP inhibition in yeast; S. cerevisiae expressing SARS-CoV PLpro, growth rescue; Potency, µM (doses to about 32.9 µM), for inactives: at the highest dose activity, positive = growth rescue, hits mostly activators; hit rate 0.19% among 330,000; calls by dose curve; also: 0% is about no effect; nearly all actives have a fitted effect of over 55% in size
Pf growth 96h = inhibits malaria parasite growth, 96 h | P. falciparum luciferase reporter growth, 96 h | Potency, µM (top dose mostly 28.7 µM), inactives show at the top dose activity change, negative = inhibition, most hits filed as inhibitors | AID 504834 | hit rate 6.9% among 320,000; also: % is scaled to controls: 0 for no effect and ±100 for the full control effect
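Delayed-death screen, second-generation endpoint: infected erythrocytes, 2% hematocrit, 0.05% parasitemia final; 96 hours at 37 C, 5% CO2; luciferase detection reagent; luminescence decrease equals reduced growth.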
NS1 inh = blocks influenza NS1 protein function | hit rate 0.4% among 270,000 | Potency, µM (titrated, usually from 46.1 µM), for the others: at the top dose activity, positive = more growth; calls by dose curve; also: actives are rising curves; nearly all actives have a fitted effect of over 50% in size
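In this qHTS, NS1 from influenza A is expressed in budding yeast, where it slows growth. Cells are switched from glucose to 2% galactose medium (pH 6.0, -URA), treated with compound, and growth recovery is read at OD600.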
* marks the source's active call; other numbers are inactive results; ? = inconclusive; · = no result shown; [ ] = dose if it differs, or a comment. Unless noted, calls follow the shape of the dose curve; as a rule, active = well fitted inhibition curve with a large enough effect; inconclusive = small, poorly fitted or top-dose-only effect, or another doubt; inactive = no such curve, though single readings can be large or run the other way. Potency is read from the fitted curve at half-maximal effect.

SMILES	Pf growth 48h	SARS PLpro yeast	Pf growth 96h	NS1 inh
CCOC(=O)NCc1ccc(S(=O)(=O)Nc2ccccc2C)cc1	·	-3%	13µM*	-2%
COC(=O)Nc1ccc(S(=O)(=O)N2CCCCC2C(=O)NCc2ccco2)cc1 (stereo not drawn)	·	-17%	-25%	2%
CC(C)(C)NC(=O)CSc1nc(O)cc(=O)n1-c1ccccc1F	2.6µM*	-1%	42%	?
CC(NC(=O)CNC(=O)c1ccc2c(c1)OCO2)c1ccc(S(N)(=O)=O)cc1 (stereo not drawn)	12%	-1%	6%	·
COc1cccc(NC(=O)CCN2C(=O)C3CC=CCC3C2=O)c1 (stereo not drawn)	106%	4%	?	-3%
CN(C)c1ccc(NC(=O)Nc2csc3ccccc23)cc1	?	-1%	5.2µM*	14%
CCn1c(COc2ccccc2C)nnc1SCC(=O)N1CCC(C)CC1	?	14%	?	-9%
Cc1ccc(C)c(N(CC(=O)NCc2ccco2)C(=O)CNS(=O)(=O)c2ccccc2)c1	-16%	5%	?	-5%
O=C1CNC(=S)N1Cc1cccc(Cl)c1	-11%	3%	0%	?
O=C(NCCc1ccccc1)c1cc(S(=O)(=O)N2CCOCC2)ccc1F	14%	0%	·	15%
O=Nc1c(-c2c(O)[nH]c3cc(Br)ccc23)[nH]c2ccccc12	4.1µM*	-29%	4.7µM*	-21%
c1ccc(CN(Cc2ccco2)C(c2ccncc2)c2nnnn2C2CCCC2)cc1 (stereo not drawn)	?	-5%	10µM*	?
CC(=O)Nc1ccc(S(=O)(=O)Oc2cccc(N3C(=O)C4CC=CCC4C3=O)c2)cc1 (stereo not drawn)	·	12%[6.58 µM]	2.3µM*	-3%
CCOc1ccccc1NC(=O)Nc1ccc(Cl)cc1	?	-16%	?	?
CC1CCN(CCCNC(=O)C2CC(=O)N(C3CCCCCC3)C2)CC1 (stereo not drawn)	4%	1%	53%	2%
NC(=O)c1cccc2c1C(=O)N(C1CCCCC1)C2	5%	-22%	9.3µM*	-3%
COC(=O)/C=C1\S/C(=N/N=C/c2ccc(Cl)cc2)NC1=O	15µM*	-6%	8%	-45%
COc1cc(N/N=C/c2ccc(N(C)C)cc2)ncn1	69%	0%	?	0%
COCCn1nnnc1C(c1cccs1)N1CCN(c2nc3ccccc3s2)CC1 (stereo not drawn)	?	-14%	?	-60%
CCN(CC)CCCNc1nc(N)c([N+](=O)[O-])c(N2CCCCCC2)n1	-6%	12%	2.9µM*	-5%
COc1ccc(CCNC(=O)CCNC(=O)c2ccc(Cl)cc2)cc1OC	-11%	-25%	?	5%
COc1cc(C(=S)N2CCOCC2)ccc1OC(=O)c1cc([N+](=O)[O-])c(C)c([N+](=O)[O-])c1	-1%	16%	1.7µM*	16%
CCOc1ccc(CN(C)C(=O)CCl)cc1	6.6µM*	2%	12%[5.75 µM]	·
CN(CCOc1ccc(-c2ccn(S(=O)(=O)c3cccc4ccccc34)n2)cc1)c1ccccn1	10µM*	?	9.3µM*	24%
CCOC(=O)c1ccc(NC(=O)CSc2nnc(-c3cccs3)n2C)cc1	?	-4%	3.3µM*	5%
SMILES	Pf growth 48h	SARS PLpro yeast	Pf growth 96h	NS1 inh
CSc1sc(-c2n[nH]c(=S)n2C)c2c1C=CCC2	?	17%	5.9µM*	3%
O=S(=O)(c1ccc(N=C2NN=C(c3cc(F)ccc3F)CS2)cc1)N1CCOCC1	2.3µM*	-2%	?	·
CCOC(=O)C1=C(C)NC(C)=C(C(=O)OCC)C1/C=C/c1ccccc1OC	9.3µM*	19%	?	-2%
CC(NC(=O)C(=O)N1CCCCC1)C(c1cccs1)N1CCN(c2ccccc2F)CC1 (stereo not drawn)	?	1%	1.3µM*	-15%
CCN1C(=O)/C(=C\c2ccncc2)SC1=S	0%	-1%	39%	-38%
COc1ccc2cc(C(C)C(=O)N3CCC(C)CC3)ccc2c1 (stereo not drawn)	?	-53%	?	-107%
CCN1CCN(c2ccc(S(=O)(=O)N3CCOCC3)cc2NC(=O)/C=C/c2ccc([N+](=O)[O-])cc2)CC1	2.6µM*	2%	3.7µM*	·
FC(F)(F)c1cccc(NC(=S)NCc2ccccc2)c1	?	4%	3.3µM*	-116%
CCOc1ccc(S(=O)(=O)N(CC)CC(=O)NCc2ccncc2)cc1	-12%	0%	-25%	19%
CCOC(=O)c1sc(NC(=O)CSc2n[nH]c(-c3ccncc3)n2)c(C#N)c1C	15%	14%	·	-9%
N#CCCN(C(=O)COC(=O)Cc1c[nH]c2ccccc12)c1ccccc1	-17%	-7%	12%	·
Cc1cc(C)nc(SCc2nc3ncccn3c2Br)n1	8.3µM*	-5%	4.1µM*	-8%
COc1ccc(N(CC(=O)NCc2cccs2)S(=O)(=O)c2c(C)nn(C)c2C)cc1	·	0%	?	-2%
Cc1ncc([N+](=O)[O-])n1CC(=O)NC1CCCCCC1	7%	0%	4%	4%
CN(CC(=O)Nc1ccc(Cl)c(C(F)(F)F)c1)C(=O)/C=C/c1ccco1	-7%	-19%	-1%	3%
Cc1cc(/C=C(\C#N)C(=O)NCC2CCCO2)c(C)n1-c1ccc(Cl)cc1 (stereo not drawn)	10µM*	-6%	10µM*	-1%
O=C(CCc1ccccc1O)N/N=C/c1ccc(Sc2cccc3cccnc23)o1	·	5%	3.7µM*	3%
CCOC(=O)N1CCN(S(=O)(=O)c2cc(OCC(=O)NC3CCCCC3)c(C)cc2Cl)CC1	·	0%	0.66µM*	-7%
Cc1cc(OCC(=O)NCCc2c[nH]c3ccccc23)c2c(C)cc(=O)oc2c1	?	-1%	?	2%
CC1CN(Cc2c(O)ccc3c(=O)c(-c4ccccc4)coc23)CC(C)O1 (stereo not drawn)	23%	0%	39%	-2%
O=C(Cc1ccccc1)Nc1ccccc1C(=O)N1CCN(c2ccccc2)CC1	-21%	-2%	?	11%
NC1=NC(=O)/C(=C/c2ccc(-c3ccc(S(N)(=O)=O)cc3)o2)S1	47%	0%	31%	-14%
O=S(=O)(c1cccs1)N1CCC2(CC1)OCCO2	?	9%	13µM*	-4%
Cc1cccc(C)c1N1CCN(c2ccc3nnc(C(F)(F)F)n3n2)CC1	9.3µM*	-15%	·	9%
Cc1ccc(S(=O)(=O)Nc2cc(S(=O)(=O)N3CCOCC3)ccc2NCC2CCCO2)cc1 (stereo not drawn)	-25%	21%	-24%	·
SMILES	Pf growth 48h	SARS PLpro yeast	Pf growth 96h	NS1 inh
Cc1c(O)nc2ccccn2c1=O	0%	0%	73%	0%
C=C[C@H]1CN2CC[C@H]1C[C@H]2[C@H](O)c1ccnc2ccccc12	0.15µM*	·	?	·
Cc1cccc(OCC(O)Cn2c(N3CCCCC3)nc3c2c(=O)n(C)c(=O)n3C)c1 (stereo not drawn)	?	1%	?	-2%
CC(C(=O)Nc1ccc(F)c(F)c1F)N(C)CCOc1ccccc1 (stereo not drawn)	10%	·	?	-12%
Cc1nc(SCC#N)c2c(C)c(C)sc2n1	-8%	?	9.3µM*	1%
CC(C)[C@@H](C(=O)N1CCN(Cc2ccc3c(c2)OCO3)CC1)n1nnc2ccccc2c1=O	?	2%	13µM*	-11%

Assay outcomes deposited in PubChem by National Center for Advancing Translational Sciences (NCATS).
